# From PubChem BioAssay (NCATS)
# Where “and” joins values, the source holds several entries; their conditions need not be identical. Identical values can stand only once. Records with an inconclusive call do not appear. Entries that show only a call come without a potency. More than one record can exist for a structure, and the calls need not agree. Calls of active or inactive are those of the source. Unless noted, calls follow the shape of the full dose curve.
# Legend:
# [1] = Primary qHTS for inhibitors of MERS-S pseudo-typed particle cell entry (AID 1479149); details: outcome: dose series up to 57.1 µM unless noted; also: nearly all actives have a fitted effect of over 60% in size; also: potency is read from the fitted curve at half-maximal effect
# [2] = Primary qHTS to identify inhibitors of SARS-CoV-2 cell entry (AID 1645846); details: SARS-CoV-2 pseudovirus cell entry assay, luminescence; activity change, negative = inhibition: at 57.1 µM (top of the series) unless noted; also: nearly all actives have a fitted effect of over 45% in size; also: potency is read from the fitted curve at half-maximal effect
# In short: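 HEK293 cells stably expressing human ACE2, pre-treated 1 h with compound, then infected with MLV particles pseudotyped with Wuhan-Hu-1 spike (C-terminal 19-aa truncation). Luciferase luminescence after 48 h at 37 °C, normalised to spike PP and bald PP.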
# [3] = Primary qHTS for Huh7 cytotoxicity: counterscreen for inhibitors of MERS-S pseudotyped particle cell entry (AID 1479147); details: outcome: dose series up to 57.1 µM unless noted
# [4] = Primary qHTS for Vero E6 cytotoxicity: counterscreen for inhibitors of SARS-S pseudo-typed particle cell entry (AID 1479150); details: outcome: dose series up to 57.1 µM unless noted; also: potency is read from the fitted curve at half-maximal effect
# [5] = Cytotoxicity counterscreen for inhibitors of SARS-CoV-2 cell entry (AID 1645845); details: outcome: dose series up to 57.1 µM unless noted; also: nearly all actives have a fitted effect of over 50% in size; also: potency is read from the fitted curve at half-maximal effect
# In short: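 ATP-content luminescence (ATPLite 1step, 15 min RT) read after 48 h compound exposure of Expi293F cells stably expressing human ACE2; normalized to cells-only wells and media-only wells.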
# [6] = VSVG counterscreen qHTS to identify inhibitors of SARS-CoV-2 cell entry (AID 1645847); also: potency is read from the fitted curve at half-maximal effect; nearly all actives have a fitted effect of over 65% in size
# In short: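 HEK293-ACE2 cells (Expi293F, human ACE2) pretreated 1 h with compound, then infected with MLV-based VSV-G pseudotyped particles for 48 h at 37 C; luciferase luminescence normalized to VSV-G PP and bald PP wells.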
# [7] = qHTS Assay for Identifying Gametocytocidal Compounds (AID 743244; active = well fitted curve in the direction sought with a large enough effect; also: potency is read from the fitted curve at half-maximal effect); details: P. falciparum 3D7 stage III-V gametocytes, alamarBlue, 72 h
# In short: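 Late gametocytes (III–V), P. falciparum 3D7; 72 h drug, then 24 h alamarBlue; resazurin reduction read by fluorescence.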
# [8] = Confirmatory qHTS for VERO E6 Cytotoxicity Assay: Counterscreen for SARS-CoV-2 CPE Assay (AID 1508605); also: potency is read from the fitted curve at half-maximal effect; nearly all actives have a fitted effect of over 60% in size
smiles,measurement,setting,value
Cc1cc(/C=C/c2ccc3cc(N(C)C)ccc3[n+]2C)c(C)n1-c1ccccc1,Potency,[1],5.01 µM (active)
same,Potency,[2],1.78 µM (active)
CC(Cc1ccc(O)c(O)c1)C(C)Cc1ccc(O)c(O)c1 (stereo not given),Potency,[3],inactive
same,Potency,[4],inactive
same,Potency,[5],inactive
same,Potency,[6],27.1 µM (active)
C=CC[C@@H]1/C=C(\C)C[C@H](C)C[C@H](OC)[C@H]2O[C@@](O)(C(=O)C(=O)N3CCCC[C@H]3C(=O)O[C@H](/C(C)=C/[C@@H]3CC[C@@H](O)[C@H](OC)C3)[C@H](C)[C@@H](O)CC1=O)[C@H](C)C[C@@H]2OC,Potency,[3],inactive
same,Potency,[4],inactive
same,Potency,[5],inactive
same,Potency,[2],inactive
CCCCC(=O)OCC(=O)[C@]1(O)Cc2c(O)c3c(c(O)c2[C@@H](O[C@H]2C[C@H](NC(=O)C(F)(F)F)[C@H](O)[C@H](C)O2)C1)C(=O)c1c(OC)cccc1C3=O,Potency,[7],7.08 µM (active)
same,Potency,[1],14.1 µM (active)
same,Potency,[4],inactive
same,Potency,[5],inactive
same,Potency,[2],1 µM (active)
same,"activity change, negative = inhibition",[2],-97.5%
same,Potency,[6],0.961 µM (active)
CCN1/C(=C/C=C/C=C/c2sc3ccccc3[n+]2CC)Sc2ccccc21,Potency,[1],11.2 µM (active)
CC[C@@H](C(=O)O)[C@@H]1O[C@@H]([C@@H](C)[C@H](O)[C@H](C)C(=O)[C@H](CC)[C@H]2O[C@]3(C=C[C@@H](O)[C@]4(CC[C@@](C)([C@H]5CC[C@](O)(CC)[C@H](C)O5)O4)O3)[C@H](C)C[C@@H]2C)[C@@H](C)C[C@@H]1C,Potency,[7],0.316 µM (active)
same,Potency,[1],0.355 µM (active)
same,Potency,[4],inactive
same,Potency,[2],0.708 µM (active)
CCCCCCOc1ccc(C(=N)N(CCCC)CCCC)c2ccccc12,Potency,[4],14.1 µM (active)
same,Potency,[8],10 µM (active)
CC(C)(C)NCC(O)COc1ccccc1C1CCCC1 (stereo not given),Potency,[3],inactive
same,Potency,[4],inactive
same,Potency,[5],inactive
same,Potency,[2],10 µM (active)
same,Potency,[6],12.1 µM (active)
CCCN1C[C@@H](NS(=O)(=O)N(CC)CC)C[C@@H]2Cc3c(O)cccc3C[C@H]21,Potency,[4],inactive
CCCCC(=O)O[C@H]1CC[C@H]2[C@@H]3CCc4cc(O)ccc4[C@H]3CC[C@]12C,Potency,[3],inactive
same,Potency,[4],inactive
same,"activity change, negative = inhibition",[2],-64.3%
CC(C)[C@H]1C(=O)N[C@@H](CCCN=C(N)N)C(=O)NCC(=O)N[C@@H](CC(=O)O)C(=O)N[C@H](Cc2ccccc2)C(=O)N1C,Potency,[3],inactive
same,Potency,[4],inactive
same,Potency,[5],inactive
same,"activity change, negative = inhibition",[2],-11.5% [at 27.1 µM]
CC(CN1c2ccccc2Sc2cccnc21)N(C)C (stereo not given),Potency,[3],inactive
same,Potency,[4],inactive
same,Potency,[5],inactive
same,Potency,[6],24.1 µM (active)
Clc1cc(Cl)c(OCC#CI)cc1Cl,Potency,[1],inactive
NC(=O)c1cccc2cn(-c3ccc(C4CCCNC4)cc3)nc12 (stereo not given),Potency,[1],25.1 µM (active)
same,Potency,[4],inactive
CCCCCCCC(=O)CC[C@@H]1[C@@H](C/C=C\CCCC(=O)OC(C)C)[C@@H](O)C[C@H]1O,Potency,[3],inactive
same,Potency,[4],inactive
same,Potency,[2],25.1 µM (active)
Cc1cc(-n2c(=O)[nH]c(=O)n(C)c2=O)ccc1Oc1ccc(S(=O)(=O)C(F)(F)F)cc1,Potency,[3],inactive
same,Potency,[2],17.8 µM (active)
COC(=O)N[C@H](C(=O)N1CCC[C@H]1c1ncc(-c2ccc(-c3ccc(-c4cnc([C@@H]5CCCN5C(=O)[C@@H](NC(=O)OC)C(C)C)[nH]4)cc3)cc2)[nH]1)C(C)C,Potency,[3],inactive
same,Potency,[4],inactive
same,Potency,[5],39.8 µM (active)
same,Potency,[6],1.71 µM (active)
CNS(=O)(=O)CC1CCC(N(C)c2ncnc3[nH]ccc23)CC1 (stereo not given),Potency,[3],inactive
same,Potency,[4],inactive
same,Potency,[5],inactive
same,Potency,[2],inactive
CC1=CC(=C(c2ccc(N)cc2)c2ccc(N)cc2)C=CC1=N,Potency,[1],7.08 µM (active)
same,Potency,[2],5.01 µM (active)
C[C@H](Oc1cc(-c2cnn(C3CCNCC3)c2)cnc1N)c1c(Cl)ccc(F)c1Cl,Potency,[1],12.6 µM (active)
same,Potency,[4],inactive
same,Potency,[5],inactive
same,Potency,[2],11.2 µM (active)
O=C1CSC2(CCN(CCCN3c4ccccc4Sc4ccc(Cl)cc43)CC2)N1,Potency,[3],inactive
same,Potency,[4],inactive
same,Potency,[2],25.1 µM (active)
CC(=O)O[C@]1(C(C)=O)CC[C@H]2[C@@H]3C=C(C)C4=CC(=O)CC[C@@H]4[C@H]3CC[C@@]21C,Potency,[3],inactive
same,Potency,[4],inactive
same,Potency,[5],inactive
same,"activity change, negative = inhibition",[2],-20%
COc1cc([C@@H]2c3cc4c(cc3[C@@H](O[C@@H]3O[C@@H]5CO[C@@H](C)O[C@H]5[C@H](O)[C@H]3O)[C@H]3COC(=O)[C@H]23)OCO4)cc(OC)c1OP(=O)(O)O,Potency,[3],inactive
same,Potency,[2],3.55 µM (active)
same,Potency,[6],0.482 µM (active)
Clc1ccc(CCCOCCCN2CCCCC2)cc1,Potency,[4],inactive
same,Potency,[5],inactive
C=CC(=O)Nc1cc(Nc2nccc(-c3cn(C)c4ccccc34)n2)c(OC)cc1N(C)CCN(C)C,Potency,[1],31.6 µM (active)
same,Potency,[5],28.2 µM (active)
same,Potency,[2],3.16 µM (active) and 8.91 µM (active)
CC(=O)Oc1cc(C)c(OC(C)=O)c2ccccc12,Potency,[4],inactive
same,Potency,[2],31.6 µM (active)
